Among the data in the OligoGym collection are sensor-assay potency score (higher = more potent) values, retold here.
Also: reference of the scale not given here.

The target of the first test is GRK1. The test is described as follows: pooled miR-30 sensor sort-seq; sequence = guide strand. The conditions noted are these: shRNA.
Sequence TTGTCGCAGGTCTCATCTCTGA displayed a sensor-assay potency score (higher = more potent) of -1.13. TTAAGGTCCTTGAAGAGGGGGT came in with a sensor-assay potency score (higher = more potent) of 0.091.

As for TTCTTGTTCAGCTTCTTGCAGG, the sensor-assay potency score (higher = more potent) was -0.533. TTGTTCTCCACCTTCTCTCCAC displayed a sensor-assay potency score (higher = more potent) of -0.0458. On to TTAAACTTCGCCACTATCCCCT, for which the sensor-assay potency score (higher = more potent) was 0.34.

Sequence TTGCCGGTCGCCTTCATCTGGC showed a sensor-assay potency score (higher = more potent) of -1.21.

With TTGTTCAGCTTCTTGCAGGCAT, the sensor-assay potency score (higher = more potent) was 0.349. On the same count and under the same terms, the same measure for TTTGCGTAGACAGTTTTGGAGT: -0.657; for TAAACTTCGCCACTATCCCCTC: -0.678.

Another test addresses GRSF1. Described as above. The conditions noted are these: shRNA.
Turning to ATGTATTCCATTCTCACCGTTG, the sensor-assay potency score (higher = more potent) was -1.12. Same read-out and setting: the same measure for TTCTTCTAAACAGTCCACTATG: -0.687. As to TCTGCTTGGAAATATCTCGATG, the sensor-assay potency score (higher = more potent) is -0.758.

TCGATTACCAATTTCTTCCCTG returned a sensor-assay potency score (higher = more potent) of -0.139. Take TATACTTCCACATACCGCTGGC: the sensor-assay potency score (higher = more potent) was -0.174.

The sequence TTATATACTTAGCAGTAGGAAA displayed a sensor-assay potency score (higher = more potent) of -1.31. The sequence TTGAGCATCGCTGCAACAGCAT gave a sensor-assay potency score (higher = more potent) of -0.486. Consider TAAGGCTTTCTGCACATCCTGC, for which the sensor-assay potency score (higher = more potent) is -0.572.

TAGCAGTAGGAAAAGATGCGAT: the sensor-assay potency score (higher = more potent) is -0.689.

In turn, TTCTTCTTCTAAACAGTCCACT displayed a sensor-assay potency score (higher = more potent) of -0.559. In turn, TTTCTTCTTCTAAACAGTCCAC showed a sensor-assay potency score (higher = more potent) of -0.0512. Sequence TTCATGTTCTTCAAAGACCATT displayed a sensor-assay potency score (higher = more potent) of -0.97.

Another test addresses GSTO1. The test is described as above. The conditions noted are these: shRNA.
On to TTTCTCACTAGTAAGCAGGGCT, for which the sensor-assay potency score (higher = more potent) came to 0.254. Still for that read-out and setting: the same measure for TTATTAGTCAGAACCTCCTCTA: -0.622; for ATATTGATGACTTCATGCCTGA: -0.0136. The same measure, in the same setting: the same measure for TAACTTCATTGCTTCCAGCCGT: -0.351; for TAGAGATAGAATTGCCACCAAA: -1.16. On to TTTTCTTAAAGAACCACTCAGG, for which the sensor-assay potency score (higher = more potent) is -0.256. Turning to TCTAATAAAGCTTCCTACCAAG, the sensor-assay potency score (higher = more potent) is -0.981.

The sequence TGAGACTGTGGGATCTTCCTTC yielded a sensor-assay potency score (higher = more potent) of 0.458. Same read-out and setting: the same measure for AACTCTAAGATCATCTTCTGGC: -0.0597. In the case of TATTAGTCAGAACCTCCTCTAG, the sensor-assay potency score (higher = more potent) was -0.847. TAGGCCAGCATAGTCTTCTTTA registered a sensor-assay potency score (higher = more potent) of -0.878. In the case of TCTAAGATCATCTTCTGGCAAG, the sensor-assay potency score (higher = more potent) was -0.832.

The target of another test is GTF2H5. Described as above. The conditions noted are these: shRNA.
Turning to TAACCAATTCTGCTATTACAAA, the sensor-assay potency score (higher = more potent) was -1.59.

TCTTGAATGATGAACTTCTTCC showed a sensor-assay potency score (higher = more potent) of -0.75. The same measure, in the same setting: the figure for TGAATGATGAACTTCTTCCCCA is -0.103. TATTACAAAGACGTGAGTGTCA: the sensor-assay potency score (higher = more potent) amounted to 0.236.

Regarding TTGAATGATGAACTTCTTCCCC, the sensor-assay potency score (higher = more potent) is -0.395. Same read-out and setting: the same measure for TTCTGCTATTACAAAGACGTGA: -0.0161; for TCTGCTATTACAAAGACGTGAG: 0.353.
